Experimental data from publication PMC5540273 (PLoS ONE, 2017).

Key:
Details in all cases: concentration: 1 μM, replicates: in singlicate; n = 1
[1] = tested on: MAP4K3
[2] = tested on: MAP4K4
[3] = tested on: MAP4K5
[4] = tested on: MAPKAPK2
[5] = tested on: MAPKAPK5
[6] = tested on: MARK1
[7] = tested on: MARK2
[8] = tested on: MARK3
[9] = tested on: MARK4
[10] = tested on: MAST1
[11] = tested on: T1, MEK1
T1 construct: gene MAP2K1

[12] = tested on: T2, MEK2
T2 construct: gene MAP2K2

[13] = tested on: T3, MEK3
T3 construct: gene MAP2K3

[14] = tested on: T4, MEK4
T4 construct: gene MAP2K4

[15] = tested on: T5, MEK5
T5 construct: gene MAP2K5

[16] = tested on: T6, MEK6
T6 construct: gene MAP2K6

[17] = tested on: MELK
[18] = tested on: MERTK
[19] = tested on: MET
[20] = tested on: T7, MINK
T7 construct: gene MINK1
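Further: KINOMEscan kinase panel screen.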

Row | SMILES | %Inh [1] | %Inh [2] | %Inh [3] | %Inh [4] | %Inh [5] | %Inh [6] | %Inh [7] | %Inh [8] | %Inh [9] | %Inh [10] | %Inh [11] | %Inh [12] | %Inh [13] | %Inh [14] | %Inh [15] | %Inh [16] | %Inh [17] | %Inh [18] | %Inh [19] | %Inh [20]
1 | CSc1ccc(-c2cc3ncnc(SCC(=O)O)c3s2)cc1 | 0% | 0% | 0% | 1% | 0% | 0% | 18% | 6% | 0% | 15% | 0% | 0% | 2% | 0% | 1% | 0% | 10% | 0% | 3% | 8%
2 | Cc1nnc(-c2ccc3occ(-c4ccc(C(C)O)cc4)c3c2)o1 (stereo not drawn) | 7% | 12% | 15% | 21% | 19% | 7% | 16% | 0% | 8% | 0% | 10% | 24% | 11% | 15% | 8% | 8% | 12% | 3% | 5% | 0%
3 | Cn1ccc2ncnc(Oc3ccc(NC(=O)Nc4ccncc4)c(Cl)c3)c21 | 0% | 0% | 0% | 0% | 0% | 0% | 11% | 2% | 0% | 2% | 40% | 32% | 0% | 0% | 4% | 0% | 0% | 0% | 0% | 0%
4 | O=c1cc(N2CCOCC2)nc2n(Cc3cccc(C(F)(F)F)c3)ccn12 [GSK2297543] | 0% | 0% | 0% | 0% | 0% | 1% | 0% | 0% | 12% | 9% | 0% | 0% | 0% | 31% | 0% | 0% | 4% | 0% | 0% | 0%
5 | Cc1nnc(-c2ccc(C)c(-c3ccc(C(=O)Nc4ccc(NS(C)(=O)=O)cc4)cc3)c2)o1 [GW702865] | 0% | 0% | 0% | 11% | 0% | 0% | 0% | 0% | 10% | 21% | 8% | 7% | 0% | 0% | 18% | 0% | 10% | 0% | 12% | 19%
6 | COc1ccc(Nc2nccc(N3CCC(NC(=O)Nc4cc(C)ccc4C)C3)n2)cc1 (stereo not drawn) [GSK1379741] | 0% | 0% | 0% | 14% | 0% | 0% | 0% | 0% | 0% | 9% | 0% | 0% | 0% | 14% | 44% | 0% | 0% | 24% | 0% | 0%
7 | Fc1ccc(-c2ncn(CCCN3CCOCC3)c2-c2cccnc2)cc1 [SB-211743] | 11% | 0% | 4% | 0% | 0% | 3% | 5% | 0% | 16% | 0% | 27% | 44% | 26% | 15% | 15% | 0% | 0% | 4% | 0% | 16%
8 | Fc1ccc(-c2nn3c(OCC(F)(F)F)cccc3c2-c2ccncc2)cc1 [GW514784] | 0% | 0% | 0% | 0% | 0% | 0% | 0% | 0% | 0% | 48% | 0% | 0% | 0% | 0% | 20% | 1% | 3% | 0% | 0% | 35%
9 | NS(=O)(=O)c1cccc(-c2ccc3nccc(-c4cccc(S(N)(=O)=O)c4)c3c2)c1 [GW867253] | 0% | 0% | 0% | 0% | 0% | 7% | 0% | 0% | 25% | 47% | 23% | 30% | 38% | 15% | 41% | 7% | 0% | 14% | 0% | 27%
10 | O=C1NC(=O)C(N2CCc3ccccc32)=C1c1cccc(Cl)c1 [SB-408010] | 20% | 0% | 0% | 3% | 0% | 4% | 0% | 0% | 0% | 0% | 0% | 0% | 0% | 0% | 0% | 0% | 0% | 0% | 0% | 0%
11 | COc1cc2c(cc1OC[C@@H](O)CO)ncc1c3ccc(C#N)cc3[nH]c21 | 20% | 27% | 3% | 0% | 0% | 0% | 10% | 0% | 0% | 62% | 45% | 42% | 0% | 0% | 99.9% | 0% | 31% | 0% | 0% | 91.9%
12 | Cc1c2ccc(N(C)c3ccnc(Nc4cccc(S(N)(=O)=O)c4)n3)cc2nn1Cc1ccccc1.Cl.Cl [GW787226] | 70% | 33% | 87% | 0% | 0% | 18% | 0% | 49% | 36% | 0% | 12% | 34% | 29% | 75% | 98.4% | 23% | 16% | 70% | 60% | 54%
13 | NS(=O)(=O)CCc1cccc(Nc2nccc(-c3c(-c4cccc(NC(=O)c5c(F)cccc5F)c4)nn4ccccc34)n2)c1 [GSK336735] | 65% | 76% | 95.8% | 23% | 0% | 13% | 0% | 6% | 26% | 0% | 82% | 76% | 12% | 36% | 99.7% | 47% | 24% | 87% | 83% | 62%
14 | COc1ccc(CNC(=O)NC2CCN(c3ccnc(Nc4ccc(OC)cc4)n3)C2)cc1 (stereo not drawn) [GSK1379727] | 0% | 0% | 0% | 20% | 0% | 0% | 0% | 0% | 0% | 0% | 0% | 0% | 0% | 17% | 37% | 0% | 4% | 16% | 0% | 4%
15 | CCn1cnc2c(N)ncnc21 [GW345098] | 1% | 0% | 0% | 0% | 10% | 0% | 12% | 4% | 0% | 5% | 26% | 20% | 26% | 11% | 1% | 0% | 0% | 25% | 2% | 5%
